Results from the supplement of paper PMC10849652.
Of roughly 8,800 targets only a part is listed; those with a hit were picked by preference. About 0.5% of all pairs of compound and target were hits.

Compound: COc1cc2ncnc(Nc3ccc(F)c(Cl)c3)c2cc1OCCCN1CCOCC1 [gefitinib]
Experiment: log2 fold change, soluble protein after heating vs DMSO (PISA); higher = thermal stabilisation; K562 lysate, 10 uM; active = over 0.2 and 3.5 SD of the protein, either way, in both replicates (recomputed)
In short: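 To prepare the extract, K562 pellets were dounce-homogenised in PBS pH 7.4 with 1 mM MgCl2, giving crude material at 1 mg/mL protein. This was treated with 10 μM compound for 30 min, then heated in aliquots for 3 min over 48°C-58°C before pooling and addition of NP-40 to 0.5% at 4°C. Centrifugation at 21,000xg for 90 min left soluble protein in the supernatant, which TMTpro 16plex LC-MS/MS quantified with equalised channel sums. Results are log-two fold changes in thermal stability compared with solvent controls, from duplicates.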

UniProt P08962, sequence (P08962 whole entry, looked up): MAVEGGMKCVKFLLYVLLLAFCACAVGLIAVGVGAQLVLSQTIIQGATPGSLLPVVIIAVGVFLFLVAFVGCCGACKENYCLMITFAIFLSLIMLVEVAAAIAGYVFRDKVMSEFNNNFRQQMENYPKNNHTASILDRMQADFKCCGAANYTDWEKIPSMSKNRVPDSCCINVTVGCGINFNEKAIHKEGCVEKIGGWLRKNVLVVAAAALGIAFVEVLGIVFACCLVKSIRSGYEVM
UniProt Q96ER9, sequence (Q96ER9 whole entry, looked up): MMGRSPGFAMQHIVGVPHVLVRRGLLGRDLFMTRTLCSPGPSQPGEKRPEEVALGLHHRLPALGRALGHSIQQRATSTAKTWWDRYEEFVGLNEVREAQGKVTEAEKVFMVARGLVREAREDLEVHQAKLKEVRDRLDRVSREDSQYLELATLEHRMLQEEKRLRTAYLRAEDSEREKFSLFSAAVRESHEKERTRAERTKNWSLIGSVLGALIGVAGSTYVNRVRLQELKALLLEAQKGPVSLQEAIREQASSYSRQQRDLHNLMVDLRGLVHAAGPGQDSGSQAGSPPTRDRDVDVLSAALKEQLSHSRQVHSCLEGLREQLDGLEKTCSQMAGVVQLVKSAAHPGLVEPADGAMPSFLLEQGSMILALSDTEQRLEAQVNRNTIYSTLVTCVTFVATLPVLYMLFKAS
UniProt P01024, sequence (P01024 whole entry, looked up): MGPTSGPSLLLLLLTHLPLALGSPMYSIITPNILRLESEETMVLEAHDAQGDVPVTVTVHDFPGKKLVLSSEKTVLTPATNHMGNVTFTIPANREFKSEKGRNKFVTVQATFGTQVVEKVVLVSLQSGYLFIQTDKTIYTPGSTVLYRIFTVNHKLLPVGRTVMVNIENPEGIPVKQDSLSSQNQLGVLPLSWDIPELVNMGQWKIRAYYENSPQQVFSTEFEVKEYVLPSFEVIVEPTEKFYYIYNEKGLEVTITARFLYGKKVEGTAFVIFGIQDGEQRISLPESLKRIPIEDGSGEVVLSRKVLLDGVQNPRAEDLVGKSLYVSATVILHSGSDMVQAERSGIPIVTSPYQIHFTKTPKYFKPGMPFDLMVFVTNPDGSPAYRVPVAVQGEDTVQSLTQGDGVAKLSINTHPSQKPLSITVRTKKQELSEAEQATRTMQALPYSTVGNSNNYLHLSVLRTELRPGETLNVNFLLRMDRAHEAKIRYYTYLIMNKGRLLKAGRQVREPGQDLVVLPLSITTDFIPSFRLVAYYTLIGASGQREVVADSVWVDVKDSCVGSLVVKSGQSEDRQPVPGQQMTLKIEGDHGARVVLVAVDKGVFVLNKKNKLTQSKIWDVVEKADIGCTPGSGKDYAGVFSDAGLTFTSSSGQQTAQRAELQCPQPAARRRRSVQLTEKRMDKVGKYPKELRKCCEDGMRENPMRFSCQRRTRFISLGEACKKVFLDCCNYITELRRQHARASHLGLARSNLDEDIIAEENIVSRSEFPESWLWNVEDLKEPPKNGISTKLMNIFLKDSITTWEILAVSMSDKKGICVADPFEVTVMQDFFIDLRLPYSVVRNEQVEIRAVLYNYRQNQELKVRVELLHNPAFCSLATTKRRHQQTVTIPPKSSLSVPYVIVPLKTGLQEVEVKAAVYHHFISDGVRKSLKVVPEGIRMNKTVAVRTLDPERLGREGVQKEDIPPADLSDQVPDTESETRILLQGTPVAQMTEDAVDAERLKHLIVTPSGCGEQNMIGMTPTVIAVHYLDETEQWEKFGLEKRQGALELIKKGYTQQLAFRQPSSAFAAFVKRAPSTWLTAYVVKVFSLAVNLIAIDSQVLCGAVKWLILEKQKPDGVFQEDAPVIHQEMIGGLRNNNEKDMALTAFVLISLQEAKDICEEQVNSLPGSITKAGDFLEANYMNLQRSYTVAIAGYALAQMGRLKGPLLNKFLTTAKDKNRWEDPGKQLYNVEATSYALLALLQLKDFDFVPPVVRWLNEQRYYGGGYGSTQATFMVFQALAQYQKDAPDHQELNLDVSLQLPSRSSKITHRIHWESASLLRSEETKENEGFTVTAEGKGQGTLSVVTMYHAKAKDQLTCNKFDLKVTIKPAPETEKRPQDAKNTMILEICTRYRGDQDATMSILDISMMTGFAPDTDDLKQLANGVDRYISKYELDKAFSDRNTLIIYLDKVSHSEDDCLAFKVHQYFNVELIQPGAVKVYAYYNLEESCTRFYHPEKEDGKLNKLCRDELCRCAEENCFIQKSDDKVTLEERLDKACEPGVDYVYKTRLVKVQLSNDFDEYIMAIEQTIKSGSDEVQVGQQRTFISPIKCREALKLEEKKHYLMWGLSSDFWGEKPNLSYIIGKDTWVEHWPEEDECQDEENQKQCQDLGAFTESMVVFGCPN
UniProt Q9Y6K0, sequence (Q9Y6K0 whole entry, looked up): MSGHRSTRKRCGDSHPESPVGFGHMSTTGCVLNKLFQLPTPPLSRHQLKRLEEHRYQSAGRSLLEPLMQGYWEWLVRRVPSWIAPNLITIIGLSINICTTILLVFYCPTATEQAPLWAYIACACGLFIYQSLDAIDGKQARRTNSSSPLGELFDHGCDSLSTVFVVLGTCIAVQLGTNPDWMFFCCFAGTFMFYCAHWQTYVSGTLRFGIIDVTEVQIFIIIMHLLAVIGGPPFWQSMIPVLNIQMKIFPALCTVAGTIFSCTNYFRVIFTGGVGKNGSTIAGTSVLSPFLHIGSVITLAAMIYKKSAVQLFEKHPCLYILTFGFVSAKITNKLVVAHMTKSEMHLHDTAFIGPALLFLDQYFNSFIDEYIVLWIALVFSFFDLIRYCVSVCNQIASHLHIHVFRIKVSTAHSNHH
UniProt Q8WUX2, sequence (Q8WUX2 whole entry, looked up): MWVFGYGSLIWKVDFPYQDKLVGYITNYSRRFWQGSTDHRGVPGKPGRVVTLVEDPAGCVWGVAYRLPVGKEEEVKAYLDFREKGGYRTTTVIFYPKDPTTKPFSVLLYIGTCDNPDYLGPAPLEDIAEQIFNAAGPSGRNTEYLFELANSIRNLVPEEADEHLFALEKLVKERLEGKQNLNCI
UniProt Q5VT25, sequence (Q5VT25 whole entry, looked up): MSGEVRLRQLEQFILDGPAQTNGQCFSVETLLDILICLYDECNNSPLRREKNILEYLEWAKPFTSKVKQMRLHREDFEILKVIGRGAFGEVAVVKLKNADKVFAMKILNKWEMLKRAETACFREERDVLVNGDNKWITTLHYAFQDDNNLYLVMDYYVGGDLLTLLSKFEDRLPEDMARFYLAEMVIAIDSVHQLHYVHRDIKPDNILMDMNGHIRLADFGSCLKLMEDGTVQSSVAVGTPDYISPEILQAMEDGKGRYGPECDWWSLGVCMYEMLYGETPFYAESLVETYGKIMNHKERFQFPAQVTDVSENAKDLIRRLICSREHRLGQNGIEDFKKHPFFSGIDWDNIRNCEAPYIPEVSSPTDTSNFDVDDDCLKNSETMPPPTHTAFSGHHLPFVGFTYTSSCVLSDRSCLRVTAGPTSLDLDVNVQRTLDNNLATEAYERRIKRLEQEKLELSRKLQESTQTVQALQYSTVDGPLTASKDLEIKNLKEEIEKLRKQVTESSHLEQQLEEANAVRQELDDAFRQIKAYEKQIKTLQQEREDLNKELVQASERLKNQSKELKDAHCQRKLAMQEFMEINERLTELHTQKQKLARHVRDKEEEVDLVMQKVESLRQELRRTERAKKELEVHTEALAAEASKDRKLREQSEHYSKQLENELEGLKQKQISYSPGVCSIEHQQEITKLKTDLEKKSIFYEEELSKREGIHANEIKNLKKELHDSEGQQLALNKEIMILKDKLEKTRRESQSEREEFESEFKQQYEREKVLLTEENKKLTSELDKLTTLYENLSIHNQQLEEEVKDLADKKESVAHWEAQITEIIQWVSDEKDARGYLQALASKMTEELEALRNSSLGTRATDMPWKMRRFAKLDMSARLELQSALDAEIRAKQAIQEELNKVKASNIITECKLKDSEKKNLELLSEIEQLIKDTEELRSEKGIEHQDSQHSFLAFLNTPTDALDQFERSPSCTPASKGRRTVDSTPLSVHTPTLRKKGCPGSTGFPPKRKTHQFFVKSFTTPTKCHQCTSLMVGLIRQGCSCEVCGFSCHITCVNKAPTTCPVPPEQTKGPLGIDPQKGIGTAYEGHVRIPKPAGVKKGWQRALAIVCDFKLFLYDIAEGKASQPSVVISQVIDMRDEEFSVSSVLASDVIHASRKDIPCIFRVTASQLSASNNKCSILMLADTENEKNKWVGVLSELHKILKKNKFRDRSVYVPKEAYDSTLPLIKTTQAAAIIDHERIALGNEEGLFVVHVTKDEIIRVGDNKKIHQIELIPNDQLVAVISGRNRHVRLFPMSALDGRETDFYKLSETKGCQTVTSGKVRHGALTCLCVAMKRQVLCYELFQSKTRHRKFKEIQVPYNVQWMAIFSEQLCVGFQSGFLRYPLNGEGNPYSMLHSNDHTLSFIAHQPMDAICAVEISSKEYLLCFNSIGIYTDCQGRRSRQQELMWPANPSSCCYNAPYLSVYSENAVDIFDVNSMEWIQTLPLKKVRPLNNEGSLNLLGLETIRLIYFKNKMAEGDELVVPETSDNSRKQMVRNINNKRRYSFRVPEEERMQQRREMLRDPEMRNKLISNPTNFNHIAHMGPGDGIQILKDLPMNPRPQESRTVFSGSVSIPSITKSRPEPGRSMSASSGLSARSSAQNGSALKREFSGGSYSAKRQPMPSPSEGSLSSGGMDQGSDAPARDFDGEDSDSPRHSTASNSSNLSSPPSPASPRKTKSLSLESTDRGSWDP
UniProt Q8N4Q1, sequence (Q8N4Q1 whole entry, looked up): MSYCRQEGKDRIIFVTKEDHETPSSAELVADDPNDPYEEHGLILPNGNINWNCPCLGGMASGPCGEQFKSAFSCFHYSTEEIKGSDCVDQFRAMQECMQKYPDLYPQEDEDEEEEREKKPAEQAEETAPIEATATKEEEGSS

log2 fold change, inactive:
BTAF1 (UniProt O14981) 0.009
CCDC51 (UniProt Q96ER9) 0.022
ATM (UniProt Q13315) 0.022
CDC42BPA isoform 6 (UniProt Q5VT25) -0.004
CDK11B (UniProt P21127) -0.016
CENPQ (UniProt Q7L2Z9) 0.091
CEPT1 (UniProt Q9Y6K0) -0.036
CD63 (UniProt P08962) -0.023
CHAC2 (UniProt Q8WUX2) 0
C3 (UniProt P01024) 0.05
CHCHD4 isoform 2 (UniProt Q8N4Q1) -0.015
CHD1L (UniProt Q86WJ1) 0.006
CCDC22 (UniProt O60826) 0.027
C2CD5 isoform 3 (UniProt Q86YS7) 0.054
